For 110 compounds, Potency results are on record in PubChem BioAssay AID686978 (National Center for Advancing Translational Sciences (NCATS), 2013).

Molecules are shown by their SMILES. The campaign covered roughly 420,000 compounds. About 64,000 (15%) were called active. Another 27% or so got no clear call; they are omitted. Calls follow the shape of the dose curve; as a rule, active = well fitted inhibition curve with a large enough effect; inconclusive = small, poorly fitted or top-dose-only effect; inactive = flat fitted curve, though single readings scatter. These entries were drawn from the full list. Entries that show only a call come without a potency.
Potency is read from the fitted curve at half-maximal effect.

The assay can be described thus: qHTS for Inhibitors of human tyrosyl-DNA phosphodiesterase 1 (TDP1): qHTS in cells in absence of CPT. Also: nearly all actives have a fitted effect of over 55% in size. As to conditions: DT40 Tdp1-/- hTDP1 cells, no CPT, ATP luminescence, 48 h; activity change, negative = growth inhibition: at 46.2 µM (top of the series). The gist of the method:
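Growth kinetics read by CellTiter-Glo luminescence after ≥48 hr at 37 °C. Cells: DT40 Tdp1-/- stably carrying human TDP1, 400 per well, compound exposure in the absence of CPT (DMSO vehicle).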
As to `Cc1ccnc(NC(=O)CCC(=O)N(CC(=O)NCc2ccccc2)Cc2ccco2)c1`, the Potency result was “inactive”.
The same measure for `Cc1ccc(SCCC(=O)Nc2cc(C)on2)cc1`: “inactive”; for `COC(=O)c1ccc2nc(-c3ccc(Cl)cc3)c(Cc3cccc(F)c3)n2c1`: 23.1 µM (active).
For `CCOc1ccc(NC(=O)CN(C)CC(=O)NC(C)c2ccccc2)cc1OCC` (stereo not given), the Potency result is “inactive”.
The same measure for `COc1ccc(CNC(=O)C2CCN(C(=O)c3ccco3)CC2)cc1`: “inactive”; for `C=CCC[C@@H](Cc1ccc(F)cc1)C(=O)OC[C@H](Cc1c[nH]c2ccccc12)NC(=O)[C@@H](CC=C)CC(=O)N(CCO)Cc1ccccc1`: 16.4 µM (active).
The same measure for `COc1ccc(N2CCN(C(=O)CNC(=O)c3ccc(Br)o3)CC2)cc1`: “inactive”; for `CC(C)CCN1CCN(Cc2cn[nH]c2C2CCCCC2)CC1CCO` (stereo not given): “inactive”.
To `O=C(COc1ccc(Cl)cc1)NCCSc1ccccc1` belongs “inactive”; to `COc1ccc2[nH]c3c(C)c4cc[n+](C)cc4c(C)c3c2c1`, 0.259 µM (active).
For the compound `C1CC1Cc1noc(CN2CCN(CC3CC3)CC2)n1`, the Potency result is “inactive”.
The same measure for `CC1(C)CC(=O)C=C(NCc2ccncc2)C1`: “inactive”; for `O=C1NC(c2ccccc2)Cc2ccncc21` (stereo not given): “inactive”; for `CCOc1ccccc1C1CC(c2ccc(Cl)cc2)Nc2nc(N)nn21` (stereo not given): 16.4 µM (active).
To `Cc1cc(C(=O)Nc2cccc(C(F)(F)F)c2)c2c(C)nn(-c3cccc(F)c3)c2n1` belongs 23.1 µM (active).
As to `Cc1ccc(NC(=O)c2csc3c2CCCC3)cc1`, the Potency result was “inactive”.
The same measure for `O=C(ON=C1CCN(S(=O)(=O)c2ccccc2)CC1)c1ccc(Cl)cc1`: “inactive”; for `O=C(Nc1ccccc1Cl)N1CCN(c2ccc3nncn3n2)CC1`: “inactive”; for `Cc1cccc(N2C(=O)c3cccnc3C2=O)c1`: “inactive”.
The same measure for `CNc1cncc(-c2cccc(C(=O)N3CCOCC3)c2)n1`: “inactive”.
The same measure for `CCN(CC)CCCN1C(=O)C(=O)/C(=C(/O)c2c(C)nc3ccccn23)C1c1ccc(C)o1` (stereo not given): “inactive”; for `O=C(c1ccc(F)cc1)N1CCCC(C(=O)N2CCCCC2)C1` (stereo not given): “inactive”; for `Cc1ccccc1CC1(CO)CCCN(C(=O)c2cc(-c3ccccc3)no2)C1` (stereo not given): 29.1 µM (active).
On to `O=C(Cc1ccc(Br)cc1)N1CCN(c2ccccn2)CC1`, for which the Potency result is “inactive”.
Consider `Cc1ccc(S(=O)(=O)N2CC(O)C[C@H]2C(=O)OCC(=O)Nc2ccc(N3CCOCC3)cc2)cc1C` (stereo not given in full), for which the Potency result is “inactive”.
To `CC1CC(C)CN(CCCNC(=O)c2csc3c2CCCCC3)C1` (stereo not given) belongs “inactive”.
Turning to `O=C(c1ccccc1)c1ccc(OC(=O)N2CCCC2)cc1`, the Potency result is “inactive”.
Take `COc1ccc2[nH]c(=O)c(-c3noc(-c4ccc(F)cc4)n3)cc2c1`: the Potency result is “inactive”.
The same measure for `O=C(O)c1ccccc1-c1ccccc1C(=O)Nc1ccccc1Br`: “inactive”; for `CCOC(=O)C1CCN(C(c2cc3cc(C)cc(C)c3[nH]c2=O)c2nnnn2C2CCCCC2)CC1` (stereo not given): “inactive”; for `CCC(=O)N(CCc1ccccc1)Cc1cc2cc(C)ccc2[nH]c1=O`: “inactive”.
To `CCc1c(O)nc(SCC(=O)N2CCCCC2)n(-c2ccccc2C)c1=O` belongs “inactive”; to `O=C(CCCC(=O)N1CCN(c2cccc(Cl)c2)CC1)c1ccccc1`, 18.4 µM (active).
Regarding `CC1(C(=O)NS(=O)(=O)c2cccc(F)c2)CCN1C(=O)Cc1ccc(Cl)cc1Cl` (stereo not given), the Potency entry is “inactive”.
The same measure for `Cc1cccc(OCC(O)Cn2c(N3CCCCC3)nc3c2c(=O)[nH]c(=O)n3C)c1` (stereo not given): 23.1 µM (active).
To `CC1CC(C)CN(c2oc(-c3ccc(OCc4ccc(Cl)cc4)cc3)nc2C#N)C1` (stereo not given) belongs “inactive”; to `COc1ccccc1OCC(=O)OCc1cc(-c2ccco2)on1`, “inactive”; to `CCN(CC)CCCC(C)Nc1ccnc2cc(Cl)ccc12` (stereo not given), 0.794 µM (active).
Regarding `Cc1cc(N)n(-c2ccc(S(=O)(=O)N3CCCC3)cc2[N+](=O)[O-])n1`, the Potency result was “inactive”.
Take `COCCn1c(=O)c(-c2cccc(F)c2)nc2cncnc21`: the Potency result was “inactive”.
To `CCCCc1c(-c2ccc(Br)cc2)ncn1CCc1ccccc1OC` belongs 1.3 µM (active); to `CCc1ccnc(NS(=O)(=O)c2ccc3c(c2)OCCO3)c1`, “inactive”; to `CN(C(=O)COC(=O)CNC(=O)C12CC3CC(CC(C3)C1)C2)c1ccccc1`, “inactive”.
The same measure for `O=c1c(-c2ccc(F)cc2)nc2cncnc2n1-c1ccccc1`: “inactive”; for `CCc1ccccc1NC(=O)CCOc1ccccc1`: “inactive”.
To `Cc1cc(NS(=O)(=O)c2ccc(NC(=O)c3cccnc3)cc2)nc(C)n1` belongs “inactive”; to `COc1ccc(Cc2nc3ccc(C(=O)NCc4ccccc4Cl)cc3o2)cc1`, 16.4 µM (active).
For the compound `O=C1c2ccccc2C(=O)N1c1ccc(S(=O)(=O)N2CCOCC2)c2ccccc12`, the Potency result was “inactive”.
To `O=C(COC(=O)Cc1ccccc1F)NNC(=O)c1ccc(Cl)cc1` belongs “inactive”; to `COC(=O)c1cnn2c(C(F)(F)F)cc(-c3ccco3)nc12`, “inactive”; to `CC1(C)O[C@@H]2[C@H](O1)[C@@H](CO)O[C@H]2n1c(N2CCCCC2)nc2c(N)ncnc21`, “inactive”.
Regarding `Cc1nc2ncnn2c(C)c1CCC(=O)N1CCN(C(=O)c2ccco2)CC1`, the Potency entry is “inactive”.
`Cc1ccc(-n2nc(C)c(C(=O)O)c2-n2cccc2)cc1`: the Potency result is “inactive”.
To `COc1cccc(CNC(=O)CSc2c3c(nc4cc(Cl)ccc24)CCCC3)c1` belongs 14.6 µM (active); to `CCOC1=C2CN(S(=O)(=O)c3ccc(C)cc3)[C@H](c3cccs3)C[C@H]2[C@H]2C(=O)N(c3ccccc3)C(=O)[C@H]2C1`, “inactive”; to `COc1ccc(C2C(C(=O)Nc3ccccc3OC)=C(C)Nc3nnnn32)c(OC)c1` (stereo not given), “inactive”.
To `CN(C)c1nc(Nc2ccc(Cl)c(Cl)c2)nc(N(C)C)n1` belongs 10.3 µM (active).
To `C=CCNC(=S)N/N=C/c1ccc(OCc2ccccc2)cc1` belongs “inactive”; to `N#CC1(NC(=O)COc2ccc3oc4ccccc4c3c2)CCCCC1`, “inactive”.
Regarding `C=CCCN(Cc1ccccc1)S(=O)(=O)c1ccccc1Br`, the Potency entry was “inactive”.
`Nc1nc(SCc2ccccc2Cl)n[nH]1`: the Potency result is “inactive”.
To `Cc1cc(=O)oc(C)c1C(=O)Nc1cnc2ccccc2c1` belongs “inactive”; to `CNc1nc(-c2ccccc2)cc(-c2ccccc2)n1`, “inactive”; to `CCOC(=O)N1CCN(CC(=O)Nc2ccc(F)cc2)CC1`, “inactive”.
As for `COc1ccc(-c2ocnc2C(=O)Nc2ccc3c(c2)CCC3)cc1`, the Potency result was “inactive”.
To `CC1(c2cccc([N+](=O)[O-])c2)CC(C)(C)N(C(=O)c2ccccc2)c2ccccc21` (stereo not given) belongs 18.4 µM (active); to `CN(C)C(=O)N=NC(=O)N(C)C`, 9.2 µM (active); to `CCOC(=O)Cc1ccc(NC(=O)Nc2c[nH]c(=O)[nH]c2=O)cc1`, “inactive”.
The same measure for `COCCNC(=O)Cn1cc2c(n1)CCCCC2`: “inactive”.
To `CCN(CC)Cc1nc2sc(C)c(C)c2c(=O)[nH]1` belongs “inactive”; to `O=C1C2C3C=CC(C3)C2C(=O)N1c1ncc([N+](=O)[O-])s1` (stereo not given), “inactive”; to `COc1ccc(OC)c(/C=N/NC(=O)c2ccc[n+](CC(=O)c3ccccc3)c2)c1`, “inactive”.
Regarding `CN(CC(=O)Nc1ccccc1Cl)C(=O)COc1cccc2c1OC(C)(C)C2`, the Potency entry is “inactive”.
As for `CCOc1ccc(CCNC(=O)c2csc3c2CCCCC3)cc1`, the Potency entry is “inactive”.
On to `Cn1c2c(c(=O)n(C)c1=O)C(c1cccc(F)c1)C(C#N)=C(N)O2` (stereo not given), for which the Potency result was “inactive”.
To `CCOC(=O)C1(C)CCCN(C(=O)c2ccc(F)c(Cl)c2)C1` (stereo not given) belongs 20.6 µM (active); to `Cc1nn(CC(=O)Nc2ccc(F)cc2)c(=O)c2ccccc12`, “inactive”; to `CCOCCCNC(=O)c1cc2c(=O)n3ccccc3nc2s1`, “inactive”.
To `CC(C)CCn1c(CN(C)Cc2ccccc2)nc2c1c(=O)n(C)c(=O)n2C` belongs 6.51 µM (active).
To `Cc1ccn(C(CC(=O)c2ccc(Br)cc2)C(=O)O)n1` (stereo not given) belongs “inactive”.
For `O=C(O)CSc1c2c(nc3cc(C(=O)Nc4cccc(C(F)(F)F)c4)ccc13)CCCC2`, the Potency entry was “inactive”.
The same measure for `O=S1(=O)C[C@@H](N2CCN(CCO)CC2)[C@H](COCc2ccccc2)N1`: “inactive”; for `CC(C)(C)c1ccc(S(=O)(=O)N2CCN(C(=O)c3ccc4c(c3)C(=O)N(Cc3ccncc3)C4=O)CC2)cc1`: “inactive”; for `O=C(O)C1CC(=O)N(Cc2cccnc2)C1` (stereo not given): “inactive”.
The same measure for `O=C(Nc1cc(C(F)(F)F)ccc1Cl)c1cc2nc(-c3ccc4c(c3)OCO4)cc(C(F)(F)F)n2n1`: “inactive”.
The same measure for `COc1ccc(C)cc1NC(=O)CSc1nnc(CC(=O)Nc2ccccc2F)n1C`: “inactive”.
Regarding `COc1ccc(C(=O)Nc2ccnn2C2CCN(Cc3ccncc3)CC2)cc1`, the Potency entry is “inactive”.
Regarding `Cc1ccc(CN2CCN(/N=C/c3ccco3)CC2)c(C)c1`, the Potency result is “inactive”.
The same measure for `CCOc1cc(/C=N/n2cnnc2)c(Br)cc1O`: “inactive”.
Turning to `O=C(Nc1ccc(Cl)cc1)c1cc2nc(C3CC3)cc(C(F)(F)F)n2n1`, the Potency entry is “inactive”.
The same measure for `O=C(NNC(=O)C1CCN(c2ncccn2)CC1)c1ccccc1`: “inactive”; for `O=C(c1ccc(F)cc1)n1cc(C(=S)N2CCOCC2)c2ccccc21`: 11.6 µM (active); for `CC(=O)N1CCN(CC(c2ccccc2)c2ccccc2)CC1`: “inactive”.
For `Cc1ccc(S(=O)(=O)NC(=O)N2CCCN(Cc3ccc(F)cc3)CC2)cc1`, the Potency result is “inactive”.
Regarding `COc1cc(NC(=O)N2CCOCC2)cc(OC)c1`, the Potency entry was “inactive”.
To `CCCCN(C)C(=O)C1CCN(Cc2ccccn2)CC1` belongs “inactive”; to `CC1CCc2c(nc3ncnn3c2Nc2ccc(OC(F)(F)F)cc2)C1` (stereo not given), 20.6 µM (active); to `CSc1nsc(NC(=O)Nc2ccccc2)n1`, 20.6 µM (active).
On to `CCCCCOc1ccc(CSC2=NCCN2)cc1[N+](=O)[O-]`, for which the Potency was 23.1 µM (active).
`CCOC(=O)c1cn(Cc2cccc(C)c2)nn1`: the Potency entry was “inactive”.
The same measure for `Cc1ccc(C(=O)CS(C)(=O)=O)cc1`: “inactive”; for `CC(=O)Nc1ccc(Sc2ccccc2C(=O)N2CCCC2)cn1`: “inactive”; for `O=C(NCc1cccnc1)C(=O)Nc1nc(-c2ccccc2)cs1`: “inactive”.
Consider `CCN1CCN(CCCCOc2ccccc2F)CC1`, for which the Potency entry was “inactive”.
The same measure for `O=C(c1ccco1)N1CCC[C@@]2(CCN(Cc3nccs3)C2)C1`: “inactive”; for `S=C(c1ccccc1)N1CCCC1`: “inactive”.
Take `CCn1c(N)c(Br)c(=O)[nH]c1=O`: the Potency entry was “inactive”.
Take `CCN1CCN(C(=O)c2ccc(CN(c3ccc(C)c(C)c3)S(C)(=O)=O)cc2)CC1`: the Potency result was “inactive”.
The same measure for `CCN(CC)S(=O)(=O)c1ccc(Cl)c(C(=O)NCCN2CCOCC2)c1`: “inactive”; for `CCc1nc2c(OCC(=O)C(C)(C)C)cccn2c1N(C)C(=O)c1ccccc1F`: “inactive”.
